# According to PubChem BioAssay AID624483 (NMMLSC, 2012):
# In all, about 360,000 compounds went through this assay and about 11,000 (3.1%) were called active. Not shown: some 2% with an inconclusive outcome. No stated cut-off is given here; in the data, active means fluorescence intensity above about 16000; inconclusive means no clear call, values can overlap the other calls; inactive means below that. This excerpt belongs to a sample that is enriched for actives.
# Test: counter-screen for toxin protease inhibitors: compound fluorescence, primary screen, artefact control for toxin protease inhibitor project, biochemical, multiplex microsphere, HTS (AID 624483)
# Conditions: compound autofluorescence counterscreen, microsphere flow cytometry; stronger effect = higher value
row,SMILES,fluorescence intensity
1,CC(=O)N1CCN(Cc2cc(=O)oc3cc(C)ccc23)CC1,5400 (inactive)
2,COCCn1c(CN2CCC(Cc3ccccc3)CC2)nc2c1c(=O)n(C)c(=O)n2C,2950 (inactive)
3,CCOC(=O)C1CCN(C(c2cc3cc(C)cc(C)c3[nH]c2=O)c2nnnn2C2CCCCC2)CC1 (stereo unspecified),11300 (inactive)
4,Cn1c(SCC(=O)Nc2nccs2)nnc1-c1cccnc1,4450 (inactive)
5,CCN(CC)CCN(C)C(c1ccnc2ccccc12)c1nnnn1-c1ccc2c(c1)OCCO2 (stereo unspecified),4670 (inactive)
6,Cc1nc([N+](=O)[O-])cn1CC(=O)Nc1ccc(Cl)cc1,3080 (inactive)
7,CC(C)(C)C(=O)CSc1nc2ccccc2o1,4330 (inactive)
8,COCCn1c(=S)[nH]c2cc(C(=O)NCCc3ccc(OC)c(OC)c3)ccc2c1=O,22200 (active)
9,CN(Cc1cn(Cc2ccc(C(F)(F)F)cc2)nn1)C1CN(Cc2cn(Cc3ccc(C(F)(F)F)cc3)nn2)S(=O)(=O)C1 (stereo unspecified),5810 (inactive)
10,Cc1ccc(NS(=O)(=O)c2cc3c(cc2Br)NC(=O)CO3)cc1C,2960 (inactive)
11,O=C(NCc1cccnc1)c1cccnc1Sc1ccc(Cl)cc1,16900 (active)
12,CCCCn1nnnc1C(c1cc2ccccc2o1)N(C)Cc1ccc(Cl)c(Cl)c1 (stereo unspecified),5870 (inactive)
13,O=C(O)CCC(=O)NCc1ccc(C(=O)O)cc1,3850 (inactive)
14,O=C(NCc1nnnn1-c1ccc(Cl)cc1)c1ccc([N+](=O)[O-])o1,3830 (inactive)
15,O=C(/C=C/[C@H]1O[C@@H](n2cnc3c(NC(=O)c4ccccc4)ncnc32)[C@H](O)[C@@H]1O)NCc1ccccc1,6020 (inactive)
16,CC(=O)Nc1ccc(NC(=O)CSCc2cnn(-c3ccccc3)c2-n2cccc2)cc1,21800 (active)
17,CCCc1cc(=S)n2c([nH]c3ccccc32)c1C#N,3240 (inactive)
18,CCOC(=O)c1cc(C)sc1NC(=O)C1CCC1,20200 (active)
19,C=CCn1c(COc2ccccc2F)nnc1SCC(=O)N1CC(=O)Nc2ccccc21,19900 (active)
20,COc1ccc(OCCCCN2CCC(C)CC2)cc1,3010 (inactive)
21,COC(=O)c1ccc(S(=O)(=O)N2CCc3ccccc3C2)cc1,3480 (inactive)

row,SMILES,fluorescence intensity
1,CCOc1ncccc1C(=O)OCC(=O)N1c2ccccc2CC1C (stereo unspecified),3090 (inactive)
2,CCc1nc2ccc(C(=O)NCc3ccc(OC)cc3)cn2c1N(CC)Cc1cccc(Br)c1,4320 (inactive)
3,NS(=O)(=O)c1ccc(NS(=O)(=O)/C=C/c2ccccc2)cc1,7650 (inactive)
4,CCNC(=S)N1CCN(C(=O)c2ccco2)CC1,21900 (active)
5,C/C(CCc1ccccc1)=N\NC(=O)c1ccc(CN2CCOCC2)cc1,2210 (inactive)
6,Cc1ccc(S(=O)(=O)NCC(=O)N(CC(=O)NC(C)(C)C)Cc2cccs2)cc1,23500 (active)
7,O=C(COc1ccc(Br)cc1)OCC(=O)c1ccc[nH]1,3140 (inactive)
8,CN(C)/C=C(\C#N)C(=O)c1cccnc1Oc1ccc(F)cc1F,24800 (active)
9,CCCC(=O)N1CCC1(C)C(=O)Nc1ccc(-n2cncn2)cc1 (stereo unspecified),4100 (inactive)
10,CSc1ccccc1C(=O)NCc1ccccc1,3280 (inactive)
11,CCOc1ccc(NC(=O)CN(C)C(=O)CCSc2ccc(F)cc2)cc1OCC,3520 (inactive)
12,COc1ccc(C(C)(NC(C)=O)c2nc(-c3ccc(S(C)(=O)=O)cc3)cs2)cc1 (stereo unspecified),2940 (inactive)
13,Cc1c(C(C)CCCO)oc(=O)c2c1Oc1c(C)c(C(C)C[C@@H](C)O)oc(=O)c1C2 (stereo partly specified),3640 (inactive)
14,CCC(=O)N1Cc2cc(C(=O)NCc3cccc(F)c3)nc(-c3cccc(C4=CCCC4)c3)c2[C@H]1CCO,5960 (inactive)
15,CC(=O)Nc1cnc(-c2ccc(O)cc2C)cn1,3960 (inactive)
16,O=C(c1cc(C2CCCCN2S(=O)(=O)c2ccccc2)on1)N1CCOCC1 (stereo unspecified),3020 (inactive)
17,CSc1cccc(NC(=S)N(C(C)C)C(C)c2ccccn2)c1 (stereo unspecified),3430 (inactive)
18,CS(=O)(=O)N1CCN(c2ccc(C(=O)NC3C4CC5CC(C4)CC3C5)cc2[N+](=O)[O-])CC1 (stereo unspecified),17000 (active)
19,CCOC(=O)[C@]12CCCC=C1N(Cc1cccc3ccccc13)C(=O)[C@H](CC(=O)NCC13CC4CC(CC(C4)C1)C3)C2,5880 (inactive)
20,Cc1ccc(-c2noc(CSc3nnc(-c4cccs4)n3C)n2)cc1,9700 (inactive)
21,Cc1cc(C(=O)N2CCCC2(C)C(=O)O)c(C)o1 (stereo unspecified),4080 (inactive)

row,SMILES,fluorescence intensity
1,CC1(C)C2CCC1(CS(=O)(=O)NCCc1c[nH]c3ccccc13)C(=O)C2 (stereo unspecified),3440 (inactive)
2,COc1ccc(C(=O)CC2C(=O)N(C)C(=O)N(C)C2=O)cc1,3490 (inactive)
3,Cc1cc(C)n2c(NCc3ccccc3)c(CC(C)C)nc2n1,6800 (inactive)
4,COc1cccc2cc(C(=O)N3CCN(C(=O)c4ccccc4)CC3)c(=O)oc12,2640 (inactive)
5,O=C(Nc1ccc(F)cc1)Nc1nnc([C@H]2C[C@H](O)[C@@H](CO)O2)s1,2870 (inactive)
6,O=C(c1noc2c1CCCC2)N1CCc2ccccc2C1,3010 (inactive)
7,Cn1c(Cc2cccs2)nnc1SCC(=O)Nc1ccccc1,5420 (inactive)
8,O=S(=O)(N1CCOCC1)N1CCN(c2ccccc2F)CC1,6290 (inactive)
9,CC(C)CC(=O)N1CCC(O)(CS(=O)(=O)Cc2ccccc2)CC1,10100 (inactive)
10,CCn1c(SCC(=O)Nc2ccc(Br)cc2)nc2sc3c(c2c1=O)CCN(C)C3,5890 (inactive)
11,CC1(C(=O)Nc2cccc3c2CCCC3)CCN1C(=O)CCc1ccc(Cl)cc1Cl (stereo unspecified),3570 (inactive)
12,CC(=O)Nc1ccc(NC(=O)c2ccc3c(c2)C(=O)N(c2ccccc2C)C3=O)cc1,3300 (inactive)
13,CC1(C(=O)NCc2ccc(F)c(F)c2)Cc2c(-c3ccc4c(c3)OCO4)ccnc2O1 (stereo unspecified),2890 (inactive)
14,Cn1cnnc1Sc1ccc(S(C)(=O)=O)cc1[N+](=O)[O-],3290 (inactive)
15,CCOC(=O)C1CCCCN1Cc1ccc(OC)c(OC)c1OC (stereo unspecified),21900 (active)
16,C=CCn1c(SCC(=O)c2ccc(Br)cc2)nnc1C(C)NC(=O)Cc1ccc(OC)cc1 (stereo unspecified),23200 (active)
17,CCOC(=O)N1CCC(C(N)=O)CC1,4320 (inactive)
18,CCc1cc(=O)oc2cc(C)cc(OC(C)C(=O)O)c12 (stereo unspecified),22000 (active)
19,O=C(OCc1cn(-c2ccc(Cl)c(Cl)c2)nn1)c1ccccc1Cl,23100 (active)
